# Where “and” joins values, the source holds several entries; their conditions need not be identical. Equal entries are not always repeated. The campaign covered roughly 340,000 compounds. About 12,000 (3.5%) were called active. Another 18% or so got no clear call; they are omitted. The call rests on the fitted dose curve; in most records, active means well fitted inhibition curve with a large enough effect; inconclusive means small, poorly fitted or top-dose-only effect, or another doubt; inactive means no such curve, though single readings can be large or run the other way. The list comes from a sample in which actives are over-represented; it also holds similar structures and randomly drawn compounds. Where a call stands in place of a potency, no number is given. The source holds several records for some structures; these can differ, active in one and inactive in another.
# Assay: qHTS Assay for Inhibitors of Hepatitis C Virus (HCV)
# Conditions: Huh7.5.1 HCVcc-Cre infection, luciferase reporter, 44 h; series mostly up to 41.8 µM
# Summary of the method: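 After 44 h co-culture of compound, cells and HCVcc-Cre (~0.5 moi), substrate is added for 15 min at room temperature and luciferase measured over 15 sec. Cells were seeded at 1,000/well and pre-cultured 4 h.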
# Potency means the concentration at half of the fitted maximal effect.
SMILES,Potency,"activity change, negative = inhibition"
Cc1[nH]c(=O)c(C(=O)/C=C/c2ccccc2)c2c1CCCC2,14.1 µM (active),
O=C(O)C1CCN(S(=O)(=O)N2CCOCC2)CC1,22.4 µM (active),
CCOC(=O)CC1COCCN1C(=O)c1cc(COc2ccc(F)c(F)c2)on1 (centres undefined),inactive,
CCCCCCSc1ccc([C@@H]2[C@H]3C(=O)N(CC)C(=O)[C@H]3[C@]3(C(=O)OC)CCCCN23)cc1,inactive,
COc1ccc(S(=O)(=O)Nc2cccc3c2O[C@H](CN(C)S(=O)(=O)c2ccc(OC)cc2)[C@@H](C)CN([C@H](C)CO)C3=O)cc1,inactive,
COc1ccc(OCc2cccc(C(=O)N3CCCC3)c2)cc1,inactive,
COCCN(Cc1cc2cc3c(cc2nc1Cl)OCO3)C(=O)c1cccc(C)c1,12.6 µM (active),
C(#CCN1CCOCC1)CCCN1CCOCC1,inactive,
O=C(OCC(=O)N1CCCC1)c1ccc(Cl)nc1,inactive,
O=C(COc1ccc([N+](=O)[O-])cc1Cl)Nc1ccc2[nH]c(=O)[nH]c2c1,inactive,
Cc1ccccc1OCC(=O)Nc1ccc2c(c1)ncn2C,inactive,
O=C(CSc1nnc(COc2ccc(Cl)cc2)n1Cc1ccco1)N1CCNC1=O,inactive,
Cc1ccc(Nc2nc(N)nc(CN3CCN(Cc4ccccc4)CC3)n2)cc1Cl,inactive,
CC1(C)C=Cc2c(ccc3c2OC[C@@H](c2ccc(O)cc2O)C3)O1,inactive,
Cc1csc(=O)n1CC(=O)Nc1ccc(S(C)(=O)=O)cc1,inactive,
COc1ccc(N=C2C=CC(=O)O2)cc1,inactive,
O=C(C[C@@H]1C/C=C\CCC(=O)OC[C@@H]2CCCN2C1=O)NCCO,inactive,
O=C(Cc1ccc(NC(=O)C2CCCN(C(=O)C3CCCCC3)C2)cc1)Nc1cccc(C(=O)N2CCCCC2)c1 (centres undefined),,-22.8% [at 8.37 µM] (inactive)
Cc1noc(C)c1S(=O)(=O)N(C)C[C@H]1Oc2c(NC(=O)Nc3ccc4c(c3)OCO4)cccc2C(=O)N([C@H](C)CO)C[C@@H]1C,inactive,
COc1ccc(CS(=O)/C(Cl)=C(/Cl)C(=O)Nc2ccc(OC)nc2)cc1 (centres undefined),4.47 µM (active),
S=C(Nc1cccc(Cl)c1)Nc1ccc2cn[nH]c2c1,inactive,
CCCCOC(=O)Cn1c(=O)n(CC(=O)OCCCC)c2cc(C)ccc21,inactive,
Cc1cc(C)n2nc(C(=O)OCC(=O)N(CCC#N)c3ccc(F)cc3)nc2n1,inactive,
NC(=O)NC(CC(=O)NNC(=O)c1ccccn1)c1ccc(Cl)cc1 (centres undefined),inactive,
CCOC(=O)N1CCN(C(=O)c2ccc3c(c2)N(Cc2ccc(C)cc2)CCS3)CC1,12.6 µM (active),
O=C(Nc1ccccc1C(=O)N1CCOCC1)c1ccc(CSc2ccccc2)cc1,inactive,

SMILES,Potency,"activity change, negative = inhibition"
O=C1c2ccccc2C(=O)C1c1ccccc1F,inactive,
O=C(O)C1C2C=CC(O2)C1C(=O)Nc1ccccn1 (centres undefined),inactive,
CCOC(=O)c1cc(Sc2ccccc2N)cc(C(=O)OCC)n1,inactive,
O=C(NCCCN1CCOCC1)c1ccc2c(c1)N(Cc1cccc(F)c1)C(=O)c1ccccc1S2,inactive,
COc1ccc(CCNC(=O)COc2cc(C)cc3oc(=O)c(C)c(C)c23)cc1OC,inactive,
CC(Sc1nncn1C)C(=O)NCCC1=CCCCC1 (centres undefined),inactive,
CCOc1ccc2nc(N(CCN(C)C)C(=O)c3ccc4ccccc4c3)sc2c1,inactive,
CCCCC(C(=O)OCC(=O)c1ccc(OC)cc1)N1C(=O)c2ccccc2C1=O (centres undefined),inactive,
CN(C)C(=O)COC(=O)c1cccc(S(=O)(=O)N2CC3(C)CC2CC(C)(C)C3)c1 (centres undefined),inactive,
CCn1c2c(c3ccc(OC)cc31)CCCC2=O,1.26 µM (active),
Cn1c(SCC(=O)Nc2ccc(N3CCOCC3)cc2)nnc1C(F)(F)F,inactive,
COc1ccc(C)cc1NC(=O)NCc1ccccn1,inactive,
Cn1c(=O)c2c(nc(Br)n2CCSc2nc3ccccc3o2)n(C)c1=O,inactive,
CCN(CC)CCNC(=O)c1cc(S(C)(=O)=O)ccc1OC,inactive and 35.5 µM (active),
O=C(c1ccc2c(c1)N(Cc1ccc(F)cc1)C(=O)CS2)N1CCOCC1,inactive,
CN(CC(=O)O)C(=O)c1ccccc1,inactive,
CCCCNS(=O)(=O)CCNCc1ccccc1OC,inactive,
O=C(CSc1n[nH]c(-c2cccs2)n1)N1CCCCC1,inactive,
COc1ccccc1C(=O)NCCC(=O)NC1=NCCS1,inactive,
CC[n+]1cc(C)ccc1/C=C/c1ccc(N(C)C)cc1,5.62 µM (active),
C=CC[n+]1c(-c2ccc(C)cc2)csc1NNC(=O)Nc1ccccc1,5.62 µM (active),
COc1ccc(Cl)cc1NC(=O)CN1CCN(C(=O)N2CCOCC2)CC1,inactive,
CCOC(=O)[C@H]1[C@H]2COc3ccc(C)cc3[C@@H]2N2C(=O)CN(Cc3ccc(F)cc3)C(=O)[C@@]12C,inactive,
Oc1ccc(N=Cc2c(O)ccc3ccccc23)cc1,inactive,
CCOc1cc(N2CCOCC2)c(OCC)cc1NC(=O)COc1cccc2cccnc12,7.94 µM (active),
CCOC(=O)CNC(=O)CSc1nnc(COc2ccc(Cl)cc2)n1CC,inactive,

SMILES,Potency,"activity change, negative = inhibition"
COC(=O)CNS(=O)(=O)c1ccc(OC)cc1,inactive,
COc1ccccc1OCc1ccc(C(=O)N2CCN(C)CC2)o1,inactive,
CC(Sc1nncs1)C(=O)NCc1ccc2c(c1)OCO2 (centres undefined),inactive,
CC1=C(C(=O)OC(C)(C)C)C(c2ccc(Br)cc2)NC(=O)N1CCCC(=O)O (centres undefined),inactive,
Cc1ccc(NC(=O)c2ccccn2)cc1S(=O)(=O)N1CCOCC1,inactive,
CCOC(=O)c1c(C)nc2c(c1C)c(=O)oc1ccccc12,inactive,
CCCOc1ccc(C2c3c(oc4cc(C)c(C)cc4c3=O)C(=O)N2CCCN2CCOCC2)cc1 (centres undefined),inactive,
Cc1ccc(C)c(-c2nnc(NC(=O)CS(=O)(=O)c3ccccc3)o2)c1,inactive,
Nc1ccccc1Sc1ccc(C(F)(F)F)cc1[N+](=O)[O-],inactive,
COc1cccc(NC(=O)c2ccc(S(=O)(=O)N(C)C)cc2)c1,inactive,
CCOc1cc(N2CCOCC2)c(OCC)cc1NC(=O)c1ccc(C)s1,25.1 µM (active),
Cc1ccc(Nc2nc(-c3sc(NC(=O)c4ccccc4)nc3C)cs2)cc1,inactive,
CCOC(=O)C1=C(C)N=C2c3ccccc3C(=O)C2C1c1ccc(Br)cc1 (centres undefined),inactive,
CCCCc1ccc(NC(=O)CN2C(=O)NC(Cc3ccccc3)C2=O)cc1 (centres undefined),inactive,
Cc1occc1-c1nnc(SCC(=O)NC2CCCCC2)o1,inactive,
O=C(O)CCCc1ccccc1,inactive,
CC(=NNC(=O)c1ccc2nc[nH]c2c1)c1ccc(Br)cc1,inactive,
CCCCN1CC(CO)Oc2cccc(F)c2S1(=O)=O (centres undefined),inactive,
CCCCn1c(N)c(N(CC(C)C)C(=O)c2cccc(S(=O)(=O)N3CC(C)OC(C)C3)c2)c(=O)[nH]c1=O (centres undefined),inactive,
Cc1cc2oc(=O)cc(CN3CCN(Cc4ccccc4)CC3)c2cc1C,inactive,
CC(=O)c1ccc(NC(=O)c2sc3nc4n(c(=O)c3c2C)CCCCC4)cc1,11.2 µM (active),
CC(C=Cc1ccccc1)=NNS(=O)(=O)c1ccc([N+](=O)[O-])cc1,inactive,
CCOc1ccc(S(=O)(=O)N2CCN(C(=O)c3oc4ccccc4c3C)CC2)cc1,inactive,
COc1ccc(NC(=O)C2=NNC(=O)CC2)cc1S(=O)(=O)N1CCCCC1,inactive,
Cc1ccnc(SCC(=O)Nc2cccc(S(=O)(=O)N3CCOCC3)c2)n1,inactive,
CCSc1nnc(NC(=O)c2ccc(C)cc2)s1,inactive,

SMILES,Potency,"activity change, negative = inhibition"
O=C(O)c1ccc(NN=CC2=C(N3CCOCC3)/C(=C/c3ccccc3)CC2)cc1,inactive,
COc1ccc(/C=C(\NC(=O)c2ccccc2)C(=O)NCCN2CCOCC2)cc1OC,inactive,
O=C(CSc1ccccc1)Nc1cccc(S(=O)(=O)N2CCOCC2)c1,inactive,
Cn1c(=O)n(Cc2ccco2)c(=N)c2c3c(sc21)CCCC3,10 µM (active),
CCCCC(=O)Nc1nc(C)c(-c2csc(Nc3ccc(Cl)cc3)n2)s1,8.91 µM (active),
Oc1c(C=Nc2cccc3nsnc23)ccc2ccccc12,inactive,
CCOc1ccccc1/C=N/Nc1nc2ccccc2o1,12.6 µM (active),
Cc1ccc2c(c1)C1CN(C)CCC1N2C(=S)Nc1ccc(Cl)cc1Cl (centres undefined),14.1 µM (active),
Cc1nc(-c2ccc(F)cc2)c(CC(=O)Nc2cc(S(=O)(=O)N3CCCCC3)ccc2C)s1,inactive,
CCOc1cc(/C=N/NC(=O)c2cc(-c3ccccc3)nc3ccccc23)ccc1O,inactive,
Cc1ccc(NC(=O)COC(=O)CN2CCCCCC2=O)c(C)c1,inactive,
OCC(O)C1OCOC(C(O)CO)C1O (centres undefined),inactive,
O=C(NCCCN1CCOCC1)c1cn(-c2ccccc2)nc1-c1ccc(F)cc1,inactive,
C[C@H]1CN([C@@H](C)CO)C(=O)Cc2cc(NS(C)(=O)=O)ccc2O[C@@H]1CN(C)CC1CC1,inactive,
O=C1c2ccccc2C(=O)N1CCC#Cc1ccc2cc(C3(O)CCCCC3)oc(=O)c2c1,inactive,
Cc1ccc(NC(=O)C2CC2)cc1S(=O)(=O)N1CCOCC1,inactive,
CC(NC(=O)COC(=O)Cn1cc(C(F)(F)F)ccc1=O)c1ccccc1 (centres undefined),inactive,
CC1=NNC(=O)C1Cc1c(Cl)cccc1Cl (centres undefined),inactive,
Cn1c(=O)n(C)c2cc(S(=O)(=O)N3CCCc4ccccc43)ccc21,inactive,
COc1ccccc1NC(=O)CSc1nnc(Cn2nnc(-c3ccccc3)n2)n1-c1ccccc1,31.6 µM (active),
COc1ccc(/C=N/Nc2ncnc3sc4c(c23)CCCC4)cc1O,11.2 µM (active),
COC(=O)c1ccc(NCc2cc(O)ccc2O)cc1,5.01 µM (active),
CC/C(=C(/c1ccccc1)c1ccc(OCC[N+](C)(C)C)cc1)c1ccccc1,inactive,
O=C(COC(=O)c1cccc(Cl)c1)NC(=O)NCc1ccccc1,inactive,
Cc1noc(C)c1NC(=O)Nc1ccc2c(c1)C(=O)N([C@H](C)CO)C[C@H](C)[C@@H](CN(C)C(=O)Nc1ccc(C(F)(F)F)cc1)O2,3.98 µM (active),
CC(=O)CSc1nc(CCc2ccccc2)c(C#N)c(=O)[nH]1,inactive,

# — PubChem BioAssay AID651820 (National Center for Advancing Translational Sciences (NCATS), 2012)
